The text below walks through data of PubChem BioAssay (NCATS).

SMILES strings stand for the structures. Values without a mark were called inactive. Calls of active or inactive are those of the source. Calls come from the whole dose curve; as a rule, active = well fitted inhibition curve with a large enough effect; inconclusive = small, poorly fitted or top-dose-only effect; inactive = flat fitted curve, though single readings scatter.
Potency is the fitted concentration of half-maximal effect.

The target in this experiment is Luciferin 4-monooxygenase (Photinus pyralis) (UniProt P08659). Nature of the experiment: Primary firefly luciferase (FLuc) qHTS assay for identification of artifact compounds. (AID 1845220). Note: nearly all actives have a fitted effect of over 60% in size. To be noted: purified firefly luciferase, luminescence, 5 min; series mostly up to 54.1 µM; activity change, negative = inhibition: at the top concentration. The text has this: PI: Alexander Tropsha Ph.D.
UNC Eshelman School of Pharmacy
University of North Carolina, Chapel Hill, North Carolina
Hits from high-throughput screening (HTS) of chemical libraries are often false positives due to their interference with the assay detection technology. In response to this problem, we generated the largest publicly available library of chemical liabilities and developed a free webtool to predict HTS artifacts, both of which are described herein. More specifically, we generated, curated, and integrated HTS datasets for thiol reactivity, redox activity, and luciferase (firefly and nano) activity. Using these curated datasets, we developed and validated several Quantitative Structure-Interference Relationship (QSIR) models to predict nuisance behavior. […] These models were employed for virtual profiling of the National Center for Advancing Translational Science's (NCATS) in-house library, and 256 compounds for each assay were selected for the experimental validation of nuisance behavior. The BA for these external predictions ranged from 58 to 78% for compounds within the applicability domains of the models. […] The models developed in this study, along with aggregation models previously developed by our group (SCAM Detective) were implemented in "Liability Predictor," an online tool which may be used as part of chemical library design or for triaging HTS hits. Both the models and the curated datasets are publicly available at https://liability.mml.unc.edu/.
SEQUENCE No. (e.g., 1, 2, 3, etc.); […] (e.g., Cells, Incubation, Reagent, etc.); VALUE; DESCRIPTION.
1; Reagent; 3 uL; Luciferase substrate mixture.
2; Compounds and control; 16 nL; Kalypsis pin tool (Wako USA) equipped with a 1536-well pin head.
4; Reagent; 1 uL; Luciferase enzyme.
6; Detection; Luminescence, ViewLux microplate reader.
NOTES (numbers refer to Sequence numbers above)
1. 3 uL of luciferase substrate mixture containing D-luciferin and ATP (final concentrations of 10 uM and 10 uM, respectively) in assay buffer (10 mM Mg-acetate, 0.01% Tween-20, 0.05% bovine serum albumin, 50 mM Tris acetate, pH 7.6) was dispensed into all wells of a 1536-well assay plate (solid-bottom white plate; Greiner Bio One, Monroe, NC).
2. A Wako Pin-tool (Wako Automation, Richmond, VA) was used to transfer 16 nL of compounds (consisting of 7-plates in qHTS format, final concentration range 18.3 nM to 114 uM) or control PTC124 (final concentration range 1.22 nM to 40 uM).
3. 15 min. incubation at room temperature protected from light.
4. 1 uL of luciferase enzyme (final concentration 10 nM, Photinus pyralis luciferase) or buffer was dispensed for a final assay volume of 4 uL.
5. Plates were centrifuged (121xg, 15 seconds) and incubated for 5 minutes.
6. Samples were read for luminescence on a ViewLux CCD imager (PerkinElmer). Data were normalized to no-enzyme (0% activity) and no-inhibitor (DMSO; 100%) controls and the resulting percent inhibition data were fitted to a 4-parameter Hill equation using NCATS in-house software.
In general terms: Quantitative high-throughput screening tests each substance at several concentrations.
With `COc1cccc2c(NCc3ccccc3)nc(-n3c(N)nc4ccccc43)nc12`, the “activity change, negative = inhibition” value was -12.2%. On the same count and under the same terms, for `Cc1cnc(-c2cnc(NCCNc3ccc(C#N)cn3)nc2-c2ccc(Cl)cc2Cl)[nH]1` the value was -8.14%; for `CCn1nnc2c(N3CCOCC3)nc(-c3ccc(NC(=O)Nc4ccc(C(=O)N5CCN(C)CC5)cc4)cc3)nc21`, 2.1%. Consider `c1ccc2c(CCNc3ccc(Nc4ccncc4)cc3)c[nH]c2c1`, for which the outcome was inactive. The same measure, in the same setting: for `CNC(=O)c1c(F)cccc1Nc1nc(Nc2cc3c(cc2OC)CCN3C(=O)CN(C)C)nc2[nH]ccc12` the value was “inactive”. As for `C[C@@H](Oc1cc(-c2cnn(C3CCNCC3)c2)cnc1N)c1c(Cl)ccc(F)c1Cl`, the Potency result is “inactive”. Consider `CN1CCN(Cc2ccc(NC(=O)Nc3ccc(Oc4cc(NC(=O)C5CC5)ncn4)cc3)cc2C(F)(F)F)CC1`, for which the “activity change, negative = inhibition” value was 0.0819%. Same read-out and setting: the same measure for `O=C(Nc1cc(C(F)(F)F)cc(C(F)(F)F)c1)c1cc(Cl)ccc1O`: 2.57%. In the case of `CC(C)(O)c1cc2nc(-c3cnc(N)nc3)nc(N3CCOCC3)c2s1`, the compound was called inactive. For the compound `CC(C)c1nn(-c2c(Cl)cccc2Cl)c2nc(Cc3ccc(OCCO)cc3)[nH]c(=O)c12`, the “activity change, negative = inhibition” value is 3.67%.

For `COc1cccc(-c2ccc(NC(=O)C3=C(C(=O)O)CCC3)c(F)c2)c1`, the Potency is 5.36 µM (active).

Take `Fc1cc(-c2cccc3ncc(-c4cnn(C5CCNCC5)c4)nc23)cc(F)c1CN1CCOCC1`: the outcome was inactive. Take `CC(C)(C)c1cc(NC(=O)Nc2ccc(-c3cn4c(n3)sc3cc(OCCN5CCOCC5)ccc34)cc2)no1`: the “activity change, negative = inhibition” value is -22.9%. Turning to `CNc1nccc(-c2cccnc2Oc2cc(C(=O)Nc3cccc(C(F)(F)F)c3)ccc2C)n1`, the outcome was inactive. On the same count and under the same terms, the same measure for `COc1cc(C)c(Sc2cnc(NC(=O)c3ccc(CNC(C)C(C)C)cc3)s2)cc1C(=O)N1CCN(C(C)=O)CC1` (stereo not given): “inactive”.

On to `CC[C@@H]1C(=O)N(C)c2cnc(Nc3ccc(C(=O)NC4CCC(N5CCN(CC6CC6)CC5)CC4)cc3OC)nc2N1C(C)C` (stereo not given in full), for which the Potency result is “inactive”.

As to `NCC(=O)Nc1ccc(-n2nc(C(F)(F)F)cc2-c2ccc3c(ccc4ccccc43)c2)cc1`, the outcome was inactive.

`CNC(=O)c1nn(C)c2c1C(C)(C)Cc1cnc(Nc3ccc(N4CCN(C)CC4)cc3)nc1-2`: the result was inactive.

Consider `NC1(Cc2ccc(Cl)cc2)CCN(c2ncnc3[nH]ccc23)CC1`, for which the compound was classed as inactive. Consider `C=CC(=O)Nc1cccc(Oc2nc(Nc3ccc(N4CCN(C)CC4)cc3)ncc2Cl)c1`, for which the result was inactive. In the case of `OCc1ccc(-c2ccc(-c3ccc(CO)s3)o2)s1`, the Potency is 1.31 µM (active). As for `N#Cc1c(O)c2c(-c3ccc(-c4ccccc4O)cc3)csc2[nH]c1=O`, the “activity change, negative = inhibition” value is -21.9%. The same measure, in the same setting: the same measure for `CN(C)CC(C)(C)CNc1nn2c(-c3ccccc3)nnc2cc1C1CCC1`: 1.11%; for `CC(=O)c1c(C)c2cnc(Nc3ccc(N4CCNCC4)cn3)nc2n(C2CCCC2)c1=O`: 1.06% [at 6.45 µM]; for `Cc1cc(Nc2ncnc3ccc(-c4ccc(CNCCS(C)(=O)=O)o4)cc23)ccc1Oc1ccn2ncnc2c1`: 3.28%.

Consider `C[C@@H]1COC(Nc2ccc3ncnc(Nc4ccc(OCc5nccs5)c(Cl)c4)c3c2)=N1`, for which the Potency is 19 µM (active). For `Cn1c(=O)n(-c2ccc(C(C)(C)C#N)cc2)c2c3cc(-c4cnc5ccccc5c4)ccc3ncc21`, the outcome was inactive. With `CCCCOc1c(C(=O)c2c(F)cc(C)cc2F)cnc2n[nH]cc12`, the “activity change, negative = inhibition” value was 4.5%. On to `CC(C)c1cc(C(=O)N2Cc3ccc(CN4CCN(C)CC4)cc3C2)c(O)cc1O`, for which the compound was classed as inactive. `Cc1cc(CN2CCN(c3c(Br)cnc4nc(-c5ccc(N6CCN(C)CC6)cc5)[nH]c34)CC2)no1`: the “activity change, negative = inhibition” value was 2.32%. As to `Clc1cccc(-n2nnnc2NCc2ccccc2Oc2ccccn2)c1Cl`, the result was inactive.

With `C[C@]12CC[C@H](O)CC1=CCC1C2CC[C@]2(C)C(n3cnc4ccccc43)=CCC12` (stereo not given in full), the “activity change, negative = inhibition” value was -8.1%. Still for that read-out and setting: the same measure for `O=C1CCC[C@@H]2[C@H]3CCC[N+]4([O-])CCC[C@@H](CN12)[C@@H]34` (stereo not given in full): 1.13%. In the case of `COC(=O)Nc1nc2ccc(C(=O)c3ccc(F)cc3)cc2[nH]1`, the compound was called inactive. Consider `O=C(CCCCCCNC(=O)c1cnc(N(c2ccccc2)c2ccccc2)nc1)NO`, for which the “activity change, negative = inhibition” value is -9.04%. Consider `Cc1cn2cc(C(=O)N(C)CCO)cc(N[C@@H]3CCOc4cccc(C)c43)c2n1`, for which the “activity change, negative = inhibition” value was -5.66%. Same read-out and setting: for `Nc1nc(Nc2ccc(S(N)(=O)=O)cc2)nn1C(=O)c1c(F)cccc1F` the value was 0.636%. As to `C=CC(=O)Nc1cccc(Oc2nc(Nc3ccc(N4CCN(C)CC4)cc3OC)ncc2Cl)c1`, the result was inactive. Consider `CNC(=O)c1cc(Oc2ccc(NC(=O)Nc3cc(C(C)(C)C)nn3-c3ccc4ncccc4c3)c(F)c2)ccn1`, for which the “activity change, negative = inhibition” value is 4.25%. Same read-out and setting: for `CS(=O)(=O)c1ccc(-c2cnc(N)c(C(=O)Nc3ccccc3)n2)cc1` the value was 3.6%.
